IDH1 R132H inh: human IDH1 R132H inhibition. Potency, µM (titrated, usually from 76.6 µM), for inactives: at the highest dose activity change, negative = inhibition, hits mostly inhibitors. IDH1-R132H enzyme, NADPH consumption, diaphorase/resazurin fluorescence. AID 602179. hit rate 0.093% among 390,000. O75874; note: % is set by controls: 0 for no effect and ±100 for the full control effect; nearly all actives have a fitted effect of over 65% in size
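IDH1-R132H (0.5 ug/mL) preincubated 30 min with compound, then NADPH (0.016 mM) and alpha-KG (2 mM) added; 80 min at RT, pH 7.5. Remaining NADPH coupled via diaphorase/resazurin to fluorescence (540/590 nm); concentration-response curves normalized to no-enzyme control.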
GLP-1R inv ag: GLP-1 receptor (human) inverse agonism. HEK293 GLP-1R CRE-luciferase, luminescence, 24 h; GLP-1R form is constitutively active. Potency, µM (series often up to 38.3 µM), for inactives: at the top dose activity change, negative = inhibition, usual class: inhibitors. hit rate 1.6% among 410,000. P43220. AID 624417; note: % is set by controls: 0 for no effect and ±100 for the full control effect; nearly all actives have a fitted effect of over 55% in size
Target sequence (P43220 whole entry, looked up): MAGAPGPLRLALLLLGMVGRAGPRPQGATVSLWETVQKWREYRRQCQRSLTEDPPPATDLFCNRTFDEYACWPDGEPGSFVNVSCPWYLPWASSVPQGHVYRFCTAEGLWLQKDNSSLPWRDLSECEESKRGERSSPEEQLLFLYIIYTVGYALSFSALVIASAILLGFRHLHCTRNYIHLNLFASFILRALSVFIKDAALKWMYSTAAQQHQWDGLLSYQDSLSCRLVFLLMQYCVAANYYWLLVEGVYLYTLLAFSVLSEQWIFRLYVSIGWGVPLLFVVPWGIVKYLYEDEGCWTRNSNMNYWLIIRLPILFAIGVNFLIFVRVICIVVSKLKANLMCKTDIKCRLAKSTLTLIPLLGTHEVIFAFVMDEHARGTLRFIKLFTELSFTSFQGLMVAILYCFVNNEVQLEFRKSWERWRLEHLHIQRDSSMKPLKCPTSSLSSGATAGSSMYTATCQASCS
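Inverse agonism was detected as reduced cAMP-driven luciferase luminescence after 24 h compound treatment. The cells were HEK293 clones expressing constitutively active human GLP-1R with the reporter. Reporter-only and GPR119 cell lines served as counterscreen controls.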
TrxR1 substrate: is turned over as a substrate by rat TrxR1 | O89049 | purified TrxR1 substrate turnover, NADPH consumption readout | Potency, µM (top dose mostly 114 µM), for inactives: at the highest dose activity change, negative = substrate turnover | hit rate 0.01% among 390,000 | AID 588456; note: % is set by controls: 0 for no effect and ±100 for the full control effect; nearly all actives have a fitted effect of over 50% in size
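Rat TrxR1, dispensed at 90 nM, was prereduced with 400 uM NADPH (final) for 5 min at ~22 deg C, then incubated with compound 15 min before 400 uM selenite. A first-read NADPH fluorescence drop versus no-compound background flagged substrates.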
GLP1R cytotox: cytotoxicity counter-screen for GLP-1 receptor inverse agonists. hit rate 0.13% among 410,000. Potency, µM (top dose mostly 38.3 µM), inactives show at the highest dose activity change, negative = inhibition, actives largely listed as inhibitors. HEK293 cAMP-luciferase reporter cells, luminescence, 24 h;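 note: loss of luciferase light is scored as toxicity; % is set by controls: 0 for no effect and ±100 for the full control effect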
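Cells in DMEM/10% Nu serum/1% pen-strep, 1536-well format. Pre-incubated 12 h, dosed with 23 nL compound, incubated a further 24 h. Luciferase detection, 12 min at room temp, luminescence.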
GLP-1R agonist: GLP-1 receptor (human) agonism; P43220; HEK293 GLP-1R CRE-luciferase, luminescence, 4-6 h; cells express a hypersensitive GLP-1R form; Potency, µM (doses to about 45.6 µM), inactives show at the highest dose activation, usual class: activators; hit rate 0.007% among 380,000; note: % of control where 0% means no effect
rTrxR1 inhibitor: rat TrxR1 inhibition | recombinant rTrxR1, NADPH fluorescence consumption, selenite substrate | O89049 | Potency, µM (highest dose often 114 µM), for the others: at the top dose activity change, negative = inhibition, actives largely listed as inhibitors | hit rate 1% among 390,000 | AID 588453; note: % is set by controls: 0 for no effect and ±100 for the full control effect; nearly all actives have a fitted effect of over 65% in size
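Rat TrxR1 (90 nM in the dispensed reagent) was pre-reduced with 400 uM NADPH for 5 min at room temperature, then incubated with compound for 15 min. After 400 uM selenite was added, NADPH fluorescence (Ex 340/Em 450 nm) was followed for 8 min.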
* = called active by the depositor; i = inactive; ? = inconclusive; nt = no result given; [ ] = another dose, or the depositor's remark. Only some compounds are listed: those with a hit (about 2.7% of all), similar ones and a draw of the others. Calls come from the whole dose curve; as a rule, active = well fitted curve in the direction sought with a large enough effect; inconclusive = small, poorly fitted or top-dose-only effect, or another doubt; inactive = no such curve, though single readings can be large; an effect the other way counts as inactive or inconclusive. Potency is the fitted concentration of half-maximal effect.

SMILES | IDH1 R132H inh | GLP-1R inv ag | TrxR1 substrate | GLP1R cytotox | GLP-1R agonist | rTrxR1 inhibitor
O=c1cnn([C@@H]2O[C@H](CO)[C@@H](O)[C@H]2O)c(=O)[nH]1 | -3% | 1µM* | 5% | 4% | -6% | 29%
CNCCC=C1c2ccccc2C=Cc2ccccc21 | -7% | 5µM* | 1% | 6% | 27% | 18%
CC(NC(=O)c1ccc(Br)cc1)c1ccc2c(c1)CCCC2 (stereo unspecified) | 1% | 10µM* | -4% | -2% | 2% | -7%
N#CC1(C#N)OC12CCS(=O)(=O)c1ccccc12 (stereo unspecified) | 4% | 7% | 1% | 1% | -1% | 50µM*
Cn1c(-c2ccccc2)cc2ccccc21 | 7% | -12% | 18%[57.1 µM] | -2% | 4% | 12%[57.1 µM]
Cc1ccc(OCC(=O)N2CC3(C)CC2CC(C)(C)C3)cc1 (stereo unspecified) | 3% | 10µM* | 1% | -10% | 0% | 9%
CC(=O)Oc1ccc(C(=O)[C@H]2[C@H]3C(=O)N(c4ccccc4)C(=O)[C@H]3[C@@H]3C=CC=NN32)cc1 | ? | 19% | -7% | 22% | -2% | 11µM*
CC(C)(C)n1ncc2c(=O)n(Cc3ccc(C#N)cc3)cnc21 | nt | nt | 0% | nt | nt | -2%
COc1cc(/C=C/C(=O)OCC(=O)NCc2ccco2)ccc1O | -3% | ? | -2% | ? | 9% | 50µM*
S=C(NCc1ccco1)N1CCN(C(c2ccccc2)c2ccccc2)CC1 | -1% | ? | 8% | 9% | 0% | 28%
CN(C)CCNc1nc2sc3c(c2c(=O)n1Cc1ccccc1)CCCCC3 | -1% | 1.1µM* | 2%[57.1 µM] | ? | 11% | 4%[57.1 µM]
COC(=O)CSc1nnc(C)c(=O)[nH]1 | 16% | 1% | 3% | 6% | -10% | 11%
O=C(c1ccc(Cl)cc1)N1CCC(c2nc3ccccc3o2)CC1 | -16% | -7% | -4% | -11% | nt | 9%
CC(C)COc1ccccc1C1CC(=O)Nc2cc3c(cc21)OCO3 (stereo unspecified) | -3% | ? | -12% | ? | nt | -15%
CCCNc1nc(Nc2ccc(C)c(Cl)c2)c2cnn(C)c2n1 | -15% | ? | 18% | -10% | 21% | 5%
O=C(C1CCC(Cn2c(=O)c3sccc3n(Cc3cccc(F)c3)c2=O)CC1)N1CCCCC1 (stereo unspecified) | -1% | ? | -5%[57.1 µM] | -17% | nt | -2%[57.1 µM]
CC(C)(C)n1ncc2c(=O)n(Cc3ccc(Cl)cc3C(F)(F)F)cnc21 | nt | nt | -3% | nt | nt | 1%
Cc1ccc(S(=O)(=O)N=Nc2c(O)[nH]c3ccccc23)cc1 | 46µM* | 2% | -3% | -29% | 0% | -12%
O=C1Cc2ccccc2C(=O)N1Nc1ccccc1 | -1% | ? | -7% | -23% | -2% | 50µM*
CCOC(=O)C1(Cc2cccc(Cl)c2)CCCN(C(=O)c2ccnn2C)C1 (stereo unspecified) | 9% | -5% | -7% | 0% | -4% | -1%
CCCCNC(=O)CS(=O)Cc1nc(-c2cccc(Cl)c2)oc1C (stereo unspecified) | -6% | ? | 8%[57.1 µM] | -15% | 10% | 14µM*
Oc1ccc(NC(=S)Nc2ccccc2)cc1 | 8% | 2% | 16%[57.1 µM] | 1% | -7% | -7%[57.1 µM]
Cc1c(O)ccc2c1OC(C)(C)CC2 | nt | nt | 5% | nt | nt | ?
COc1ccc(NC(=O)CSc2nc3ccccc3n2CC(=O)N(C)C2CCCCC2)cc1 | 0% | -8% | 1%[57.1 µM] | -6% | nt | 3%[57.1 µM]
COc1ccc(Cl)cc1NC(=O)CN1CCc2ccccc21 | 8% | 10µM* | -4%[57.1 µM] | 0% | 15% | 2%[57.1 µM]
SMILES | IDH1 R132H inh | GLP-1R inv ag | TrxR1 substrate | GLP1R cytotox | GLP-1R agonist | rTrxR1 inhibitor
Cc1cc(N/N=C/c2cccc(Cl)c2)nc(NCc2ccccc2)n1 | 2% | 11µM* | 1% | ? | 1% | 10%[57.1 µM]
COc1cc2c(NC3CCN(C(C)C)CC3)nc(N3CCCN(C)CC3)nc2cc1OCCCN(C)C | nt | nt | 72% | nt | nt | ?
COc1cc(CNc2ccc(O)cc2)cc(Br)c1OCc1ccccc1F | 5% | -19% | -14% | -11% | 4% | 20µM*
COc1cccc(OCC(=O)Nc2nnc3n2CCS3)c1 | -4% | -13% | -2%[57.1 µM] | 1% | -4% | 19%[57.1 µM]
Cc1ccc2cc(CN(C(=O)c3ccco3)c3ccccc3C)c(=O)[nH]c2c1 | 1% | ? | 16%[57.1 µM] | -7% | 4% | ?
CCCOc1cccc(C(=O)N(Cc2ccc(C)o2)C2CCS(=O)(=O)C2)c1 (stereo unspecified) | nt | -2% | 6% | 1% | nt | 13%
CS(=O)(=O)c1ncc(Cl)c(C(=O)Nc2ccc(OC(F)F)cc2)n1 | -7% | ? | -13% | ? | -6% | 40µM*
O=C(NC(=S)NC1C2CC3CC(C2)CC1C3)c1ccccc1 (stereo unspecified) | 0% | ? | 5% | ? | 2% | 50µM*
Cn1cccc1/C=C1\SC(=S)N(NC(=O)c2ccccc2O)C1=O | 2% | -22% | -24% | ? | 0% | -18%
Cc1ccc(-c2ccc(/C=C3\SC(N4CCOCC4)=NC3=O)o2)cc1 | ? | 4.5µM* | 4%[57.1 µM] | 71% | 5% | -36%
CC(=O)C[n+]1cccc2cc(Cl)ccc21 | nt | nt | 0% | nt | nt | 0%
O=C(CCS(=O)(=O)c1ccc(Br)cc1)Nc1ccccc1Cl | 13% | 0% | -1% | -20% | -5% | 11%
Cc1ccc(/C=C/C(=O)OCC(=O)NCc2cccs2)o1 | 2% | 7% | -11% | 0% | 6% | 56µM*
Cc1noc2c1C(c1ccc(N(C)C)cc1)C1=C(CC(C)(C)CC1=O)N2 (stereo unspecified) | 7% | 0% | 6% | -8% | 11% | 50µM*
Cc1ccccc1NC(=O)c1nn(C)c(C(=O)Nc2ccccc2C)c1[N+](=O)[O-] | -7% | -17% | -3% | 7% | -1% | 7%
Cc1ccc(OCC(=O)NCC2(N3CCN(C)CC3)CCCCC2)cc1 | 0% | -10% | 0% | -8% | nt | 0%
COc1ccc(-c2nnc(SCC(=O)N(C)Cc3ccccc3)o2)cc1OC | -1% | 5% | -4% | -2% | nt | 13%
O=C(c1ccc(OC2CCN(C/C=C/c3ccc(F)cc3)CC2)cc1)N1CCCC1 | -6% | 3.2µM* | 3% | -22% | 4% | 24%
